Several values for one entry are separate records, joined by “and”; a condition that tells them apart may be missing. Equal values may be shown once. Results filed as inconclusive are left out. Activity calls are given as the source filed them. Unless noted, calls come from the whole dose curve; as a rule, active = well fitted curve in the direction sought with a large enough effect; inconclusive = small, poorly fitted or top-dose-only effect, or another doubt; inactive = no such curve, though single readings can be large; an effect the other way counts as inactive or inconclusive.
Assays:
[1] = target: Cellular tumor antigen p53 (Homo sapiens) (UniProt P04637); test: Primary qHTS for small molecule compounds that upregulate eGFP-tagged delta133p53alpha (in N-terminal) cells. (AID 2060322); conditions: NCI-H358 eGFP-delta133p53alpha fluorescence, 24 h; activation: hits give high values;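 note: series mostly up to about 56 µM; 0% = DMSO vehicle and 100% = reference activator; nearly all actives have a fitted effect of over 75% in size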
How it was run: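 NCI-H358 cells pre-induced 24 h with 10 ng/ml doxycycline to express N-terminal eGFP-delta133p53alpha, then dosed 24 h at 37C without doxycycline; fixed, Hoechst-stained, GFP intensity by laser scanning cytometry, normalized to DMSO (0%) and 57.5 uM 5-azacytidine (100%).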

[2] = target: Cellular tumor antigen p53 (Homo sapiens) (UniProt P04637); test: Primary qHTS for small molecule compounds that upregulate eGFP-tagged delta133p53alpha (in C-terminal) cells. (AID 2060324);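 note: 0% = DMSO wells and 100% = 57.5 µM 5-azacytidine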
How it was run: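 In this qHTS, GFP-tagged delta133p53alpha levels are measured in fixed NCI-H358 cells after 24 h compound exposure at 37 °C. The cells are pre-induced with 100 ng/ml doxycycline, and signal is normalized to DMSO-treated wells as 0%.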

[3] = target: Aldehyde dehydrogenase, mitochondrial (Homo sapiens) (UniProt P05091); test: qHTS for Inhibitors of the Aldehyde Dehydrogenase Family (ALDH2) Validation screens (AID 2061302; active = well fitted inhibition curve with a large enough effect; title and protocol of this record describe different tests;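 note: plate controls were DMSO vehicle for no effect and maximal DPI positive control response for full effect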)
[4] = target: Retinaldehyde dehydrogenase 3 (Homo sapiens) (UniProt P47895); test: qHTS for Inhibitors of the Aldehyde Dehydrogenase Family (ALDH1A3) Validation screen (AID 2061312); note: % is set by controls: 0 for no effect and ±100 for the full control effect; nearly all actives have a fitted effect of over 45% in size

Cellular tumor antigen p53 (Homo sapiens), sequence (P04637 whole entry, looked up): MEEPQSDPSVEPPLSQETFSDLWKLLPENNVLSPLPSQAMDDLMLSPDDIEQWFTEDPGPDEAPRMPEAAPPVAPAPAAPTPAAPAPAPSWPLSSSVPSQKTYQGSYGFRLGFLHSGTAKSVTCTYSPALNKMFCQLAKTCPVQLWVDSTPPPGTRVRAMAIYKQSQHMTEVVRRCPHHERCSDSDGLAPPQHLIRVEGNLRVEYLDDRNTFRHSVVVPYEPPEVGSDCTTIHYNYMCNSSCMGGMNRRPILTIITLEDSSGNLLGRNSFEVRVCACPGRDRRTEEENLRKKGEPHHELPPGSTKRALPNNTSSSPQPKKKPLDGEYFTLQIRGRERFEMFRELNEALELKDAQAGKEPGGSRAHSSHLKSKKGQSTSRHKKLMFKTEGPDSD

CC(C)Cn1c(=O)n(C)c(=O)c2[nH]cnc21
inactive: activation [1] -30.3% | Potency [2] | Potency [3] | Potency [4]

O=C(O)C1=CCNCC1
inactive: activation [1] -0.576% | Potency [2] | Potency [3] | Potency [4]

c1ccc(-c2ccccn2)nc1
inactive: activation [1] -21.2% | Potency [2] | Potency [3] | Potency [4]

CCN(Cc1ccncc1)C(=O)C(CO)c1ccccc1 (stereo not drawn)
inactive: activation [1] 3.95% and 13.2% | Potency [2] | Potency [3] | Potency [4]

N[C@@H](Cc1cnc[nH]1)C(=O)O
inactive: activation [1] 30.1% | Potency [2] | Potency [3] | Potency [4]

O=C1/C(=C/c2ccsc2)CC/C1=C\c1cccs1
inactive: activation [1] 14.3% | Potency [2] | Potency [3] | Potency [4]

C#CC(N)CCC(=O)O (stereo not drawn)
inactive: activation [1] -41.5% | Potency [2] | Potency [3] | Potency [4]

CN(C)C(=O)Oc1cccc([N+](C)(C)C)c1
inactive: activation [1] -10.7% and -13.7% | Potency [2] | Potency [3] | Potency [4]

NC(N)=NC(=O)c1nc(Cl)c(N2CCCCCC2)nc1N
inactive: activation [1] -39.1% | Potency [2] | Potency [3] | Potency [4]

CC(C)CC(NP(=O)(O)O[C@@H]1O[C@@H](C)[C@H](O)[C@@H](O)[C@H]1O)C(=O)NC(Cc1c[nH]c2ccccc12)C(=O)O (stereo partly drawn)
inactive: activation [1] -14.9% | Potency [2] | Potency [3] | Potency [4]

CSc1nc(N)c2ncn([C@@H]3O[C@H](COP(=O)(O)OP(=O)(O)O)C(O)[C@H]3O)c2n1 (stereo partly drawn)
inactive: activation [1] -2.39% | Potency [2] | Potency [3] | Potency [4]

CCCOC(=O)c1c(-c2ccccc2)nc(CC)c(C(=O)SCC)c1CCC
inactive: activation [1] -30.9% | Potency [2] | Potency [3] | Potency [4]
